Targets with a hit are over-represented here; the source holds about 7,900 in all. About 0.6% of all pairs of compound and target were hits. Unmarked numbers belong to inactive results.
Experiments:
Test in all cases: log2 fold change, soluble protein after heating vs DMSO (PISA); higher = thermal stabilisation; K562 cells, 10 uM, 30 min; active = over 0.2 and 3.5 SD of the protein, either way, in both replicates (recomputed)
erlotinib = compound: C#Cc1cccc(Nc2ncnc3cc(OCCOC)c(OCCOC)cc23)c1 [erlotinib]
Summary of the method: (§1)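 Soluble protein was defined as the supernatant after 21,000xg for 90 min. It came from K562 cells at 2×10^6 cells/mL given 10 μM compound for 30 min, heated in aliquots for 3 min across 48°C-58°C, pooled, and extracted in PBS with 0.5% NP-40 at 4°C, and was quantified by TMTpro 16plex LC-MS/MS with equalised channel sums. Thermal stability against control samples, from duplicates, is reported as log2 fold change.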

[1] = compound: C/C(=N\NC(=O)C1=CC(=CC=C1)S(=O)(=O)N2CCOCC2)/C3=C(C=CC(=C3)Cl)O
Summary of the method: as §1

[2] = compound: C1=CC(=C(C=C1Cl)C2=NC3=NC=CN=C3C(=N2)NC4=CC=NC=C4)F
Summary of the method: as §1

[3] = compound: C1=CC(=CC=C1C2=NC3=C(N2)C=C(C=C3)C(=O)N)OC4=CC=C(C=C4)Cl
Summary of the method: as §1

[4] = compound: C1=CC2=C(C=CC(=C2)/C=C\3/C(=O)NC(=NCC4=CC=CS4)S3)N=C1
Summary of the method: as §1

[5] = compound: C1=CC2=NC=CN=C2C=C1/C=C/3\C(=O)NC(=O)S3
Summary of the method: as §1

[6] = compound: C1=CC=C(C=C1)C2=NC(=C(N2)C3=CC=NC=C3)C4=CC(=C(C=C4)Cl)O
Summary of the method: as §1

[7] = compound: C1=CC=C2C(=C1)C3=NNC4=CC=CC(=C43)C2=O
Summary of the method: as §1

[8] = compound: C1CCN(C1)C(=O)NC2=CC=CC(=C2)NC3=NC=C(C(=N3)NCCC4=CN=CN4)Br
Summary of the method: as §1

[9] = compound: C1CN(CCC1(CC2=CC=C(C=C2)Cl)N)C3=NC=NC4=C3C=CN4
Summary of the method: as §1

IRAK-1-4 Inhibitor I = compound: C1COCCN1CCN2C3=CC=CC=C3N=C2NC(=O)C4=CC(=CC=C4)[N+](=O)[O-] [IRAK-1-4 Inhibitor I]
Summary of the method: as §1

ibrutinib = compound: C=CC(=O)N1CCC[C@@H](n2nc(-c3ccc(Oc4ccccc4)cc3)c3c(N)ncnc32)C1 [ibrutinib]
Summary of the method: as §1

[10] = compound: CC(=O)c1cnc2ccc(-c3cc(Cl)c(O)c(Cl)c3)nc2c1N[C@H]1CC[C@H](CN(C)C)CC1
Summary of the method: as §1

ralimetinib = compound: CC(C)(C)Cn1c(N)nc2ccc(-c3[nH]c(C(C)(C)C)nc3-c3ccc(F)cc3)nc21 [ralimetinib]
Summary of the method: as §1

[11] = compound: CC(C)(O)CC(=O)NCCn1ccc2ncnc(Nc3ccc(Oc4cccc(C(F)(F)F)c4)c(Cl)c3)c21
Summary of the method: as §1

[12] = compound: CC(C)C1=C2N=C(C=C(N2N=C1)NCC3=CC=CC=C3)NCCCCCCN
Summary of the method: as §1

[13] = compound: CC(C)C[C@@H](C=O)NC(=O)[C@H](CC(C)C)NC(=O)[C@H](CC(C)C)NC(=O)OCc1ccccc1
Summary of the method: as §1

pinometostat = compound: CC(C)N(C[C@H]1O[C@@H](n2cnc3c(N)ncnc32)[C@H](O)[C@@H]1O)[C@H]1C[C@@H](CCc2nc3cc(C(C)(C)C)ccc3[nH]2)C1 [pinometostat]
Summary of the method: as §1

[14] = compound: CC1=C(C(CC(=O)N1)C2=CC=C(C=C2)C(F)(F)F)C(=O)NC3=C(C=C4C(=C3)C=NN4)F
Summary of the method: as §1

[15] = compound: CC1=C(C2=C(C=C1)C(=O)C3=CC=CC=C3N2CCCN)C
Summary of the method: as §1

UniProt Q8WV07, sequence (Q8WV07 whole entry, looked up): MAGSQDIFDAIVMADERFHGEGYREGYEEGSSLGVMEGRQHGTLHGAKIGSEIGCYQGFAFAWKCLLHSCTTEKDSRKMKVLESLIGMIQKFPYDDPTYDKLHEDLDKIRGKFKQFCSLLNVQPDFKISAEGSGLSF
UniProt P07948, sequence (P07948 whole entry, looked up): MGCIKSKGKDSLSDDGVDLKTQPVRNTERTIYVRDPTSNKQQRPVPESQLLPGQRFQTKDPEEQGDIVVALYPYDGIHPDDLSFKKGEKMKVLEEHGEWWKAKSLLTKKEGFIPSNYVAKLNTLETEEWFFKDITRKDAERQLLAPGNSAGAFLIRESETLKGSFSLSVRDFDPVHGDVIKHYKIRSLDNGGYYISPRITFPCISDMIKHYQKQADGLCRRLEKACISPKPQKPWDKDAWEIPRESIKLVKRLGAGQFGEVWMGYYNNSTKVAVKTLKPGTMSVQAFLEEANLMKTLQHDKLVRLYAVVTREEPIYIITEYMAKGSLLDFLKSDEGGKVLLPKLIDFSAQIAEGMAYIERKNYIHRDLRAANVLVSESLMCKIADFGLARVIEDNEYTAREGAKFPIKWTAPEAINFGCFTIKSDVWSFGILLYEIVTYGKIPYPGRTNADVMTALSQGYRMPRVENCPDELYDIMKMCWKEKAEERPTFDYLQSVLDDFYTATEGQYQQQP
UniProt Q9UGP4, sequence (Q9UGP4 whole entry, looked up): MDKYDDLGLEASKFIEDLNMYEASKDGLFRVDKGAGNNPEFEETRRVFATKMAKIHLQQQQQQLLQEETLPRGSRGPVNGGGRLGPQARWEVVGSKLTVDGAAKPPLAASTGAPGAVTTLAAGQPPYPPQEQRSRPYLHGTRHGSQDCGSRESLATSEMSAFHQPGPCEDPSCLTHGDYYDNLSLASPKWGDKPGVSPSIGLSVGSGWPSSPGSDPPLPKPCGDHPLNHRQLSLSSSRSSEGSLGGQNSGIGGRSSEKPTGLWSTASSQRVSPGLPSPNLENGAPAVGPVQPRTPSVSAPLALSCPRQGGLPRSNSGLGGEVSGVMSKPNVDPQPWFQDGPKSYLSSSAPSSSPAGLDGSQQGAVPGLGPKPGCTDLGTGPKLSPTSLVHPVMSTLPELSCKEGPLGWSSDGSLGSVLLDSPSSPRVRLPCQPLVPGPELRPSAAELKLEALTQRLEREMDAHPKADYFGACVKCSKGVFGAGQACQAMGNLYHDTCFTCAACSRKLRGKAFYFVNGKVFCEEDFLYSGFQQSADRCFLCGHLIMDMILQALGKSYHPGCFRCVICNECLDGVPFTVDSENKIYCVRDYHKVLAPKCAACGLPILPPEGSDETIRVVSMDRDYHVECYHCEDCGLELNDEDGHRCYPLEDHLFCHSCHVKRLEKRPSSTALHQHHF
UniProt P02545, sequence (P02545 whole entry, looked up): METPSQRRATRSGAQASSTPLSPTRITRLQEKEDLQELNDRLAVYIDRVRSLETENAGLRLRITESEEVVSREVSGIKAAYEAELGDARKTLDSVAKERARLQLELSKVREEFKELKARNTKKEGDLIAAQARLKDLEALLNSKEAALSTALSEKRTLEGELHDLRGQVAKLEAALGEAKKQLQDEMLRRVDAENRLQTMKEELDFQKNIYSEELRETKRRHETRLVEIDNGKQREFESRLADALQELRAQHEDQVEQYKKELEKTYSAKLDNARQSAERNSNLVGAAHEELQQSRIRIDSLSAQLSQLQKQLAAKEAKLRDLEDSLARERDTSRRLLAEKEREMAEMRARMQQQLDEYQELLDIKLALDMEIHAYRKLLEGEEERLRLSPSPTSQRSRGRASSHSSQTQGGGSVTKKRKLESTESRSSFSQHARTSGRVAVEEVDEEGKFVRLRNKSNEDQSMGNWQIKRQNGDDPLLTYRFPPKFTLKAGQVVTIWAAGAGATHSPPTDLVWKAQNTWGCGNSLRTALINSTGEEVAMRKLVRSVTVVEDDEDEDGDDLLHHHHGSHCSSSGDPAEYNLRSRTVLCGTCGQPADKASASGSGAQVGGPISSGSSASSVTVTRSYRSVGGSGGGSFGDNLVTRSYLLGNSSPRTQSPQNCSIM
UniProt O43766, sequence (O43766 whole entry, looked up): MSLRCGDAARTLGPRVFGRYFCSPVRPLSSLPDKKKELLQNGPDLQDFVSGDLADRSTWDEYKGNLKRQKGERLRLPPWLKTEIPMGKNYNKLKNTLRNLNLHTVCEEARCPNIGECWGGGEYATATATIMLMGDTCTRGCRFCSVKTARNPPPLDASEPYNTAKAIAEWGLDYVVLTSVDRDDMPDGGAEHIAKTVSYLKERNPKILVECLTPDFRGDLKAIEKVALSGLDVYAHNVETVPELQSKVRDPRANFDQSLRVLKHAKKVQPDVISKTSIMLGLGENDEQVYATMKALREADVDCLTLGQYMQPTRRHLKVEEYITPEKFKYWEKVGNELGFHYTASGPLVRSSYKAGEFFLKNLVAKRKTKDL
UniProt Q12906, sequence (Q12906 whole entry, looked up): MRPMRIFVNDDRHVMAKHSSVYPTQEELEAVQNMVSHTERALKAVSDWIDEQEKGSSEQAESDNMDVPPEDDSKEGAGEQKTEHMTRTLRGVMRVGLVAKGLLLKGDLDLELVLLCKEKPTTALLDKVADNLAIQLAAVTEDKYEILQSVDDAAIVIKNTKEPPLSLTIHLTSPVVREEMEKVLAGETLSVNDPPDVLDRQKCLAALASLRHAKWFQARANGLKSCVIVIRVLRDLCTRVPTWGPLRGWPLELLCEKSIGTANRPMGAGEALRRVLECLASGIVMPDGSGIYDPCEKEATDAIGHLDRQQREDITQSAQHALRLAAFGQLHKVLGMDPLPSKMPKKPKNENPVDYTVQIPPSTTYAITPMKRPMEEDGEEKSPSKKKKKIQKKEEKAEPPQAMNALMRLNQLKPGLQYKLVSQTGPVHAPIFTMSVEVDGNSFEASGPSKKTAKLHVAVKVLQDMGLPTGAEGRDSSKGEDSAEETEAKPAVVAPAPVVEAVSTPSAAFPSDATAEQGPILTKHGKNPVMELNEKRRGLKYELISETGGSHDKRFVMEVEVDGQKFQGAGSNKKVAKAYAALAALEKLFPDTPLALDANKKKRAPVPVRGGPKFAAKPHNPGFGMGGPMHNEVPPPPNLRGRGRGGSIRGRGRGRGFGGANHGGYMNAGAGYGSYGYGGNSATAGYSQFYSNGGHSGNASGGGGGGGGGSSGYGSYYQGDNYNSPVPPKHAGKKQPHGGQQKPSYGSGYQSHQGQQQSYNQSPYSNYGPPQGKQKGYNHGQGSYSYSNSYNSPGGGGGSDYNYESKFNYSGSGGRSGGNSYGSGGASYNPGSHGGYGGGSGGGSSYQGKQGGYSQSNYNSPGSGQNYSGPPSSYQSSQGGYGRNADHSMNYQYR
UniProt Q9UBF1, sequence (Q9UBF1 whole entry, looked up): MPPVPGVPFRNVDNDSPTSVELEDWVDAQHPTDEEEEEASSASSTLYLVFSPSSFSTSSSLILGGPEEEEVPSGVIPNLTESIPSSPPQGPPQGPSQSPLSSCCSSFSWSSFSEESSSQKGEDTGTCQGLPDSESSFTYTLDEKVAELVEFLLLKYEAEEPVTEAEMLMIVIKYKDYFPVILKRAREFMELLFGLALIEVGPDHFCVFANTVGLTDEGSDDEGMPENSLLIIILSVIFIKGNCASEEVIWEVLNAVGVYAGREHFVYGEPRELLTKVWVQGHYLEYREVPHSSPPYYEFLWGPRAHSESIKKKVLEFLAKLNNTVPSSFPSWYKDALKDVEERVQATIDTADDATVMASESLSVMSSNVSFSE
UniProt Q15528, sequence (Q15528 whole entry, looked up): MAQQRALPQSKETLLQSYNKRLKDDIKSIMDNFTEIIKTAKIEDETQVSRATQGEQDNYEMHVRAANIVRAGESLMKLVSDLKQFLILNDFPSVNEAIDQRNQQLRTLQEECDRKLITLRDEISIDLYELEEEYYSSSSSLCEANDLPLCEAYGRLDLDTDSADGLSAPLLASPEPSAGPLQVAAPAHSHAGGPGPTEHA
UniProt Q96EK5, sequence (Q96EK5 whole entry, looked up): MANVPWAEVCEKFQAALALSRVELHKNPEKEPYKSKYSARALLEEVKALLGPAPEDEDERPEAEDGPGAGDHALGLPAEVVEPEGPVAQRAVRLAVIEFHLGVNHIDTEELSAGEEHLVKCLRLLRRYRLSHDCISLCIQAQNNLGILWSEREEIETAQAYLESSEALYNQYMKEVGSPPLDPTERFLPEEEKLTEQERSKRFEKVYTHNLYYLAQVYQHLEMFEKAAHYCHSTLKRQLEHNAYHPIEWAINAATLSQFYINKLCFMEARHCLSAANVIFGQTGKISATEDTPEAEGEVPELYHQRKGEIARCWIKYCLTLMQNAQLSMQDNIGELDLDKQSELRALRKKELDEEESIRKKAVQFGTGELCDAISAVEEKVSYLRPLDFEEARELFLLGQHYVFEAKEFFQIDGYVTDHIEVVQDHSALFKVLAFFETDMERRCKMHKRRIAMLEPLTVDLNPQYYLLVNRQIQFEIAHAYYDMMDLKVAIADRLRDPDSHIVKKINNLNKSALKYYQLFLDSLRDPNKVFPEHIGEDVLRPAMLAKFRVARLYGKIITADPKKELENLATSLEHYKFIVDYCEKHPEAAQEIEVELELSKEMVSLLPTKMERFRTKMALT
UniProt Q9H6K1, sequence (Q9H6K1 whole entry, looked up): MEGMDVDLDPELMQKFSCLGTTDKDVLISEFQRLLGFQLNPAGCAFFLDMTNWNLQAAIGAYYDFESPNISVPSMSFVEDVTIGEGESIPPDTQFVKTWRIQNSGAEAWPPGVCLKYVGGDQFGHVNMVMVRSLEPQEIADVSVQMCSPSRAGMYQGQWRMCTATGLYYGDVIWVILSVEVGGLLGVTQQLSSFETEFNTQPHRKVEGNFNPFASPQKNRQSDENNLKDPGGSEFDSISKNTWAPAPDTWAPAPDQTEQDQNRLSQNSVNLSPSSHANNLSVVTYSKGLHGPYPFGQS

Target | log2 fold change (erlotinib) | log2 fold change [1] | log2 fold change [2] | log2 fold change [3] | log2 fold change [4] | log2 fold change [5] | log2 fold change [6] | log2 fold change [7] | log2 fold change [8] | log2 fold change [9] | log2 fold change (IRAK-1-4 Inhibitor I) | log2 fold change (ibrutinib) | log2 fold change [10] | log2 fold change (ralimetinib) | log2 fold change [11] | log2 fold change [12] | log2 fold change [13] | log2 fold change (pinometostat) | log2 fold change [14] | log2 fold change [15]
ILRUN (UniProt Q9H6K1) | -0.009 | 0.069 | -0.033 | 0.027 | 0.075 | 0.043 | -0.06 | -0.063 | 0.028 | 0.041 | 0.031 | 0.044 | -0.011 | -0.004 | -0.035 | -0.148 | 0.027 | -0.06 | 0.031 | -0.055
LIAS (UniProt O43766) | 0.068 | -0.24 (active) | 0.011 | 0.019 | 0.014 | 0.007 | -0.273 | 0.009 | 0.028 | 0 | 0.029 | 0.005 | 0.101 | -0.212 | -0.003 | -0.023 | 0.131 | -0.011 | 0.003 | -0.01
METAP1D (UniProt Q6UB28) | -0.061 | -0.307 | -0.02 | 0.025 | -0.004 | -0.014 | 0.005 | -0.002 | -0.018 | 0.033 | -0.122 | 0.017 | 0.084 | 0.01 | -0.032 | 0.094 | 0.044 | -0.003 | 0.073 | -0.024
ILF3 isoform 7 (UniProt Q12906) | -0.068 | -0.084 | -0.266 | -0.004 | -0.049 | 0.099 | -0.061 | -0.01 | 0.054 | -0.186 | -0.098 | 0.014 | 0.172 | 0.067 | 0.086 | 0.338 | 0.001 | 0.134 | 0.006 | 0.218
MED1 (UniProt Q15648) | -0.022 | -0.011 | -0.118 | -0.001 | 0.04 | 0.043 | -0.03 | -0.043 | 0.016 | -0.025 | -0.049 | 0.002 | -0.28 (active) | 0.032 | -0.008 | -0.106 | 0.033 | 0.189 | 0.019 | 0.027
MARK2 (UniProt E9PC69) | 0.12 | 0.091 | 0.043 | -0.042 | 0.115 | -0.1 | -0.014 | -0.756 (active) | -0.227 | -0.126 | -0.156 | -0.047 | -2.09 (active) | 0.031 | -0.047 | -0.581 | 0.049 | 0.078 | 0.077 | 0.034
MAGEC2 (UniProt Q9UBF1) | -0.026 | 0.024 | -0.099 | -0.018 | -0.003 | 0.03 | -0.011 | -0.004 | -0.022 | 0.051 | -0.003 | -0.02 | 0.108 | 0.093 | 0.058 | -0.059 | 0.05 | -0.003 | -0.035 | -0.318 (active)
MED22 (UniProt Q15528) | -0.11 | 0.035 | -0.013 | -0.036 | 0.061 | -0.002 | 0.022 | -0.071 | -0.156 | 0.259 | 0.013 | 0.076 | -0.058 | 0.064 | 0.039 | -0.016 | 0.076 | 0.012 | -0.007 | 0.096
KIF21A isoform 4 (UniProt Q7Z4S6) | 0.017 | 0.056 | -0.043 | -0.016 | -0.023 | 0.006 | -0.075 | -0.065 | -0.144 | -0.233 | -0.025 | -0.053 | -0.054 | 0.035 | -0.062 | -0.009 | 0.084 | 0.144 | 0.01 | 0.096
LEO1 (UniProt Q8WVC0) | 0.132 | 0.108 | 0.194 | -0.079 | -0.006 | 0.007 | -0.035 | -0.039 | -0.076 | -0.045 | 0.134 | 0.026 | -0.027 | -0.031 | -0.044 | -0.016 | 0.068 | 0.019 | 0.019 | -0.394 (active)
LIMD1 (UniProt Q9UGP4) | 0.017 | 0.058 | 0.062 | -0.019 | -0.01 | 0.077 | 0.013 | 0.006 | -0.045 | 0.042 | 0.03 | 0.033 | -0.008 | 0.035 | -0.035 | 0.044 | -0.072 | 0.016 | 0.003 | -0.032
LMNA (UniProt P02545) | -0.025 | 0.116 | 0.009 | -0.106 | -0.031 | 0.035 | -0.049 | -0.171 | -0.086 | 0.013 | 0.006 | -0.023 | -0.18 | -0.058 | 0.115 | 0.076 | 0 | -0.057 | 0.005 | -0.017
LTO1 (UniProt Q8WV07) | -0.095 | 0.072 | 0.032 | 0.059 | 0.002 | 0.089 | -0.035 | -0.052 | -0.032 | 0.169 | -0.028 | 0.037 | 0.061 | 0.028 | 0.011 | -0.017 | 0 | -0.028 | 0.04 | 0.041
KIFBP (UniProt Q96EK5) | -0.034 | 0.147 | 0 | 0.017 | 0.074 | -0.015 | -0.008 | 0.03 | 0.014 | -0.058 | -0.019 | 0.011 | -0.033 | -0.02 | -0.045 | -0.172 | 0.2 | 0.019 | -0.034 | 0.054
LEMD2 (UniProt Q8NC56) | 0.04 | 0.007 | -0.054 | -0.002 | 0.11 | 0.001 | 0.042 | 0.008 | -0.016 | 0.046 | 0.015 | 0.082 | -0.066 | -0.02 | -0.024 | -0.63 (active) | 0.022 | -0.014 | -0.051 | 0.131
LYN (UniProt P07948) | -0.073 | 0.044 | -0.171 | 0.007 | 0.005 | -0.028 | -0.014 | -0.253 | 0.035 | -0.015 | -0.016 | 0.4 (active) | -0.456 (active) | 0.045 | 0.018 | -0.03 | 0.24 | 0.065 | 0.008 | 0.078
